ssDAF12 agonist = activators of S. stercoralis DAF-12 nuclear receptor. HEK293 ssDAF-12/GRIP1 lit1-tk-luc reporter, luminescence; % of 3 µM dafachronic acid response. activation, % at 6.8 µM. 1% of 370,000 active. AID 652126;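 active means activation above the mean over all tested compounds plus 3 SD, cut at about 0.9% in these data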
DAX1 inh-1 = inhibitors of DAX1 repression of SF-1 activated StAR promoter; HEK293T StAR-luciferase reporter, SF-1/DAX-1 repression relief; inhibition, % at 6.8 µM; 1.1% of 370,000 active; AID 652010;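 active means inhibition above the mean over all tested compounds plus 3 SD, cut at about 3.6% in these data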;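 further: higher inhibition means more luminescence from relief of DAX-1 repression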
hcDAF-12 act = activates DAF-12 receptor from parasite H. contortus; HEK293 hcDAF-12 lit1-tk-luc reporter, luminescence; 0% DMSO, 100% Δ7-dafachronic acid; activation, % at 6.8 µM; 1.4% of 370,000 active; AID 652067;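 active means activation above the mean of all tested compounds plus 3 SD, cut at about 5.5% in these data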
SMARCA2 activ = SMARCA2 function activation, primary screen; activation, % at 9.1 µM; 1% of 370,000 active; MG213 cells, MMTV-luciferase reporter, dexamethasone, overnight; in the data active means activation above about 7.8%
DAX1 inh-2 = inhibitors of human orphan nuclear receptor DAX1 (NR0B1) | inhibition, % at 6.75 µM | 0.99% of 340,000 active | P51843 | HEK293 Gal4-DAX1 luciferase reporter, luminescence;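 active means inhibition above the mean over all tested compounds plus 3 SD, cut at about 4.2% in these data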;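 further: inhibition shows as a rise in luminescence from relieved DAX1 repression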
Target sequence (P51843 207-470 limits assumed): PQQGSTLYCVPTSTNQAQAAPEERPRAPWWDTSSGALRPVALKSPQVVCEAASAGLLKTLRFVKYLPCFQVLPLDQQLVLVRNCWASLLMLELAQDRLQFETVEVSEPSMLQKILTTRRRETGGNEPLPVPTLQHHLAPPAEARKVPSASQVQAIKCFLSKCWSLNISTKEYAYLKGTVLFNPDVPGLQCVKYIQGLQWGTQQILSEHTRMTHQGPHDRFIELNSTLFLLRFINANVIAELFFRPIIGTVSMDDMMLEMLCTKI
hgDAF-12 ag = hgDAF-12 agonism, primary luciferase screen | 1.8% of 370,000 active | activation, % at 6.8 µM | HEK293 GAL4-hgDAF12 UAS-luciferase reporter, agonist luminescence; normalized to butyrate control;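 active means activation above a cutoff set at the mean of all screened compounds plus 3 SD, cut at about 10% in these data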
LXR ag = LXR-beta agonism as hcDAF-12 counter-screen; shares compounds with hcDAF-12 act; HEK293 Gal4-LXR tk-luc reporter, luminescence, 24 h; normalized: DMSO 0%, positive control 100%; AID 743027; 3,400 tested, under 10 active; activation, % at 6.8 µM;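 active means mean percent activation of the reporter above a cutoff set as the average over tested compounds plus their standard deviation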
Target sequence (P55055 whole entry, looked up, the tested form may be a part): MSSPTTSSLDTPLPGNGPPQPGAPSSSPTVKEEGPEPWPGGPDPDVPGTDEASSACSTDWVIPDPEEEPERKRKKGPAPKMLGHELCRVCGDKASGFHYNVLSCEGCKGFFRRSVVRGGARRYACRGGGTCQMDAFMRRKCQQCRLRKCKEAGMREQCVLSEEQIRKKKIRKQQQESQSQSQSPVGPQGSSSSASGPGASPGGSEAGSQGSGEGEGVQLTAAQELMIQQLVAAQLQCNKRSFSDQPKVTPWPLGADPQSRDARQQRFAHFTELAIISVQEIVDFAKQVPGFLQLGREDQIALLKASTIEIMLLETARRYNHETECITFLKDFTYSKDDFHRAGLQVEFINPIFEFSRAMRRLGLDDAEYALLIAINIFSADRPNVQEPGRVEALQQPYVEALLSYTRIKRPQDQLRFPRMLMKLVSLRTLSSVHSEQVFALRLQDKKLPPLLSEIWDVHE
hcDAF12 ag = confirmation of H. contortus DAF-12 agonists; shares compounds with hcDAF-12 act; HEK293 hcDAF-12 lit1-tk-luc reporter, luminescence; % of Δ7-dafachronic acid response; activation, % at 6.8 µM; 61% of 3,400 active; AID 743032;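 active means mean activation across triplicate tests above the threshold derived from the earlier primary screen, cut at about 5.5% in these data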
hgDAF12 ag = hgDAF-12 agonism, confirmation assay; shares compounds with hgDAF-12 ag; HEK293 GAL4-hgDAF12 luciferase reporter, agonist mode; percent of butyrate response; activation, % at 6.8 µM; 80% of 3,300 active; AID 743050;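 active means mean activation over triplicate wells above the hit cutoff derived from the earlier primary screen, cut at about 11% in these data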
LXRb DAF12 ctr = LXR-beta agonism as DAF-12 counter-screen; HEK293 Gal4-LXR luciferase reporter, 24 h; activation, % at 6.8 µM; AID 743051; 3,300 tested, under 10 active; shares compounds with hgDAF-12 ag;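 active means mean activation of the triplicate above a set limit carried over from the primary screen, none filed active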
Large screens that a line does not name were inactive (follow-up assays come after a bar, where shown). Hits are enriched below; roughly 4.8% of the tested compounds scored in any of these assays.

COC(=O)C1=C(C)N(Cc2cccc(C(F)(F)F)c2)C(=NCc2cc(OC)c(OC)c(OC)c2)NC1c1cccc(C(F)(F)F)c1 (stereo not drawn)	none (no result: DAX1 inh-2)
CCc1ccc(CCNC(=O)OC2CC3CC2[C@H]2CCCCN2[C@H]3C)cc1 (stereo partly drawn)	none (no result: DAX1 inh-2)
O=C(CCCCCN1C(=O)C2C3C=CC(C3)C2C1=O)Nc1ccc2ncccc2c1 (stereo not drawn)	none (no result: DAX1 inh-2)
CC(C)CCNC(=O)CCC(=O)NNc1nc2ccccc2c2nc(-c3ccccc3)nn12	hcDAF-12 act 6.8 | LXR ag inactive | hcDAF12 ag inactive
Cc1nn(CCC(=O)NNC(=O)Nc2ccc(F)cc2)c(C)c1[N+](=O)[O-]	none (no result: DAX1 inh-2)
CCCCCCC[C@@H](C/C=C/CCC(=O)N(C)C/C(=C/Cl)C/C(=C\C(=O)N1C[C@H](O)CC1=O)OC)OC	none
CCOc1ccc(-c2c(=O)n(O)c3ccccc3[n+]2[O-])cc1	hcDAF-12 act 7.8, hgDAF-12 ag 21 | LXR ag inactive | hcDAF12 ag inactive | hgDAF12 ag 41 | LXRb DAF12 ctr inactive
COc1ccccc1/C=N/NC(=O)c1ccc(NC(=O)c2ccccc2Br)cc1	none
O=C(Nc1ccc(Cl)c(Cl)c1)c1ccc2c(c1)OCO2	ssDAF12 agonist 3.0, hcDAF-12 act 9.7, hgDAF-12 ag 19 | LXR ag inactive | hcDAF12 ag 7.2 | hgDAF12 ag 22 | LXRb DAF12 ctr inactive
Cc1ccc(-c2noc(-c3ccccc3C(=O)N3CCCC3)n2)cc1	none
Cc1[nH]c2ccccc2c1N=Nc1cccc(C(=O)O)c1	ssDAF12 agonist 2.9, DAX1 inh-1 4.2, hcDAF-12 act 12, hgDAF-12 ag 14 | LXR ag inactive | hcDAF12 ag 7.6 | hgDAF12 ag 19 | LXRb DAF12 ctr inactive
Brc1ccc(-c2nc3ccccc3s2)s1	ssDAF12 agonist 1.2, hcDAF-12 act 10.0, hgDAF-12 ag 13 | LXR ag inactive | hcDAF12 ag 11
CN1CCCCC(NC(=O)COCc2ccccc2)C1=O (stereo not drawn)	none (no result: DAX1 inh-2)
Cn1c(O)c(N=NC(=O)c2ccccc2O)c2ccccc21	ssDAF12 agonist 1.6, hcDAF-12 act 11, hgDAF-12 ag 22 | LXR ag inactive | hcDAF12 ag 13 | hgDAF12 ag 17 | LXRb DAF12 ctr inactive
Cc1ccc(NC(=O)/C=C/c2cccs2)c([N+](=O)[O-])c1	hcDAF-12 act 6.8, hgDAF-12 ag 14 | LXR ag inactive | hcDAF12 ag 6.5 | hgDAF12 ag 19 | LXRb DAF12 ctr inactive
COC(=O)c1cscc1NC(C)=O	none
Cc1ccc(NC(=O)c2ccc(C)cc2)cc1	hcDAF-12 act 7.8, hgDAF-12 ag 14 | LXR ag inactive | hcDAF12 ag 5.7 | hgDAF12 ag 21 | LXRb DAF12 ctr inactive
CC1=CN2C(=N)/C(=C/c3ccc(C)o3)C(=O)N=C2S1	DAX1 inh-1 4.0, hcDAF-12 act 14.9, hgDAF-12 ag 20.1 | LXR ag inactive | hcDAF12 ag inactive | hgDAF12 ag 11.6 | LXRb DAF12 ctr inactive
O=C(c1cc(-c2ccc(Cl)cc2Cl)on1)N1CCCCCC1	hcDAF-12 act 8.8, hgDAF-12 ag 16 | LXR ag inactive | hcDAF12 ag 8.3 | hgDAF12 ag 18 | LXRb DAF12 ctr inactive
Cc1c(-c2ccc(Br)cc2)nc2ccccn12	ssDAF12 agonist 1.4, DAX1 inh-1 4.0, hcDAF-12 act 8.4, hgDAF-12 ag 15 | LXR ag inactive | hcDAF12 ag 7.5 | hgDAF12 ag 15 | LXRb DAF12 ctr inactive
CN(C)c1ccc(-c2nc3ccccn3c2/N=C/c2ccc(Br)cc2)cc1	ssDAF12 agonist 1.4, hcDAF-12 act 7.5, hgDAF-12 ag 16 | LXR ag inactive | hcDAF12 ag inactive | hgDAF12 ag inactive | LXRb DAF12 ctr inactive
CNC(=O)c1ccsc1NC(=O)c1ccc2c(c1)CCCC2	hcDAF-12 act 6.9, hgDAF-12 ag 17 | LXR ag inactive | hcDAF12 ag 7.0 | hgDAF12 ag inactive | LXRb DAF12 ctr inactive
COc1ccc(C(=O)Nc2ccc3ccccc3c2)c(OC)c1	ssDAF12 agonist 3.7, hcDAF-12 act 16, DAX1 inh-2 5.8, hgDAF-12 ag 15 | LXR ag inactive | hcDAF12 ag 15 | hgDAF12 ag 26 | LXRb DAF12 ctr inactive
C[C@H]1CCCN1c1cccc2c1S(=O)(=O)N(C1CC1)CCCO2	none (no result: DAX1 inh-2)
Cc1ccc(NC(=O)c2ccccc2O)cc1	ssDAF12 agonist 2.1, hcDAF-12 act 10, hgDAF-12 ag 20 | LXR ag inactive | hcDAF12 ag 8.3 | hgDAF12 ag 17 | LXRb DAF12 ctr inactive
COc1ccc(NC(=O)COC(=O)c2cc(OC)c(OC)c(OC)c2)c([N+](=O)[O-])c1	none
Cc1cc(C)c(NC(=O)CCCC(=O)O)c(Cl)c1	none
O=C1C=C(Nc2ccccc2)C(=O)c2ccccc21	hcDAF-12 act 7.6 | LXR ag inactive | hcDAF12 ag 7.0
N=c1c2c(ccn1Cc1ccccc1)Oc1ccc3ccccc3c1C2c1ccccc1 (stereo not drawn)	none (no result: DAX1 inh-1, SMARCA2 activ, DAX1 inh-2)
Nc1nc(-c2cc(-c3ccccc3)no2)cs1	hcDAF-12 act 7.9, hgDAF-12 ag 17.9 | LXR ag inactive | hcDAF12 ag inactive | hgDAF12 ag 20.9 | LXRb DAF12 ctr inactive
CC1CCC(NC(=O)c2ccc3c(c2)OCO3)CC1 (stereo not drawn)	DAX1 inh-1 9.1, hcDAF-12 act 9.0, hgDAF-12 ag 15 | LXR ag inactive | hcDAF12 ag 8.6 | hgDAF12 ag 19 | LXRb DAF12 ctr inactive
CC(C)(C)c1nnc(NC(=O)Nc2ccc(Cl)cc2)s1	none
Cc1ccc(N/C=C/C(=O)c2ccccc2)cc1Br	ssDAF12 agonist 3.4, DAX1 inh-1 3.8, hcDAF-12 act 16, hgDAF-12 ag 19 | LXR ag inactive | hcDAF12 ag 16 | hgDAF12 ag 25 | LXRb DAF12 ctr inactive
COC(=O)c1cc2c(c3c4cc(F)ccc4n(S(=O)(=O)c4ccc(C)cc4)c13)C(=O)N(Cc1ccc(N(C)C)cc1)C2	none (no result: DAX1 inh-2)

High-throughput results as filed in PubChem BioAssay.
